Results on 33 compounds are retold here after ChEMBL document CHEMBL1961873, “Compounds: GSK PKIS; Assays: Nanosyn kinase panel” (2012).

In test [1] the target is RAF proto-oncogene serine/threonine-protein kinase (Homo sapiens) (UniProt P04049). To be noted: at 1 µM.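 Further: values are the mean percent inhibition of CRAF.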
Test [2] concerns the target T1, Interleukin-1 receptor-associated kinase 4 (Homo sapiens) (UniProt Q9NWZ3).
T1 sequence (whole entry): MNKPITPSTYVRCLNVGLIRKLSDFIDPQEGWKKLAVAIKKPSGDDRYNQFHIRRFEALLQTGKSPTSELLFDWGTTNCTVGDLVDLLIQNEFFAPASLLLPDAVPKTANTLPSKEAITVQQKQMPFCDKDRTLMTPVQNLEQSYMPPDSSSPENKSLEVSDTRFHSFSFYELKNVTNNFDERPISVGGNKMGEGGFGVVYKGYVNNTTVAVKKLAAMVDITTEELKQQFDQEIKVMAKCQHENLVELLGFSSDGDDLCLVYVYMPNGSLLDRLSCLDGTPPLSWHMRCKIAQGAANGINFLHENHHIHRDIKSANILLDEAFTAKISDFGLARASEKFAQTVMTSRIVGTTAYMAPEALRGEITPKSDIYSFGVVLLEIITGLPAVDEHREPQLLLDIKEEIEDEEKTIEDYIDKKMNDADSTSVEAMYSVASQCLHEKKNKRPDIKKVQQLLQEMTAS
To be noted: at 0.1 µM.

The target of test [3] is T1, Interleukin-1 receptor-associated kinase 4 (Homo sapiens). As to conditions: at 1 µM.
Test [4] has as its target Leucine-rich repeat serine/threonine-protein kinase 2 (Homo sapiens) (UniProt Q5S007). As to conditions: at 0.1 µM.
For test [5] the target is unchanged. As to conditions: at 1 µM.
Test [6] deals with Leucine-rich repeat serine/threonine-protein kinase 2 (Homo sapiens), Q5S007 [G2019S]. As to conditions: at 0.1 µM.
Sequence of Leucine-rich repeat serine/threonine-protein kinase 2 (Homo sapiens), Q5S007 [G2019S] (Q5S007 whole entry G2019S): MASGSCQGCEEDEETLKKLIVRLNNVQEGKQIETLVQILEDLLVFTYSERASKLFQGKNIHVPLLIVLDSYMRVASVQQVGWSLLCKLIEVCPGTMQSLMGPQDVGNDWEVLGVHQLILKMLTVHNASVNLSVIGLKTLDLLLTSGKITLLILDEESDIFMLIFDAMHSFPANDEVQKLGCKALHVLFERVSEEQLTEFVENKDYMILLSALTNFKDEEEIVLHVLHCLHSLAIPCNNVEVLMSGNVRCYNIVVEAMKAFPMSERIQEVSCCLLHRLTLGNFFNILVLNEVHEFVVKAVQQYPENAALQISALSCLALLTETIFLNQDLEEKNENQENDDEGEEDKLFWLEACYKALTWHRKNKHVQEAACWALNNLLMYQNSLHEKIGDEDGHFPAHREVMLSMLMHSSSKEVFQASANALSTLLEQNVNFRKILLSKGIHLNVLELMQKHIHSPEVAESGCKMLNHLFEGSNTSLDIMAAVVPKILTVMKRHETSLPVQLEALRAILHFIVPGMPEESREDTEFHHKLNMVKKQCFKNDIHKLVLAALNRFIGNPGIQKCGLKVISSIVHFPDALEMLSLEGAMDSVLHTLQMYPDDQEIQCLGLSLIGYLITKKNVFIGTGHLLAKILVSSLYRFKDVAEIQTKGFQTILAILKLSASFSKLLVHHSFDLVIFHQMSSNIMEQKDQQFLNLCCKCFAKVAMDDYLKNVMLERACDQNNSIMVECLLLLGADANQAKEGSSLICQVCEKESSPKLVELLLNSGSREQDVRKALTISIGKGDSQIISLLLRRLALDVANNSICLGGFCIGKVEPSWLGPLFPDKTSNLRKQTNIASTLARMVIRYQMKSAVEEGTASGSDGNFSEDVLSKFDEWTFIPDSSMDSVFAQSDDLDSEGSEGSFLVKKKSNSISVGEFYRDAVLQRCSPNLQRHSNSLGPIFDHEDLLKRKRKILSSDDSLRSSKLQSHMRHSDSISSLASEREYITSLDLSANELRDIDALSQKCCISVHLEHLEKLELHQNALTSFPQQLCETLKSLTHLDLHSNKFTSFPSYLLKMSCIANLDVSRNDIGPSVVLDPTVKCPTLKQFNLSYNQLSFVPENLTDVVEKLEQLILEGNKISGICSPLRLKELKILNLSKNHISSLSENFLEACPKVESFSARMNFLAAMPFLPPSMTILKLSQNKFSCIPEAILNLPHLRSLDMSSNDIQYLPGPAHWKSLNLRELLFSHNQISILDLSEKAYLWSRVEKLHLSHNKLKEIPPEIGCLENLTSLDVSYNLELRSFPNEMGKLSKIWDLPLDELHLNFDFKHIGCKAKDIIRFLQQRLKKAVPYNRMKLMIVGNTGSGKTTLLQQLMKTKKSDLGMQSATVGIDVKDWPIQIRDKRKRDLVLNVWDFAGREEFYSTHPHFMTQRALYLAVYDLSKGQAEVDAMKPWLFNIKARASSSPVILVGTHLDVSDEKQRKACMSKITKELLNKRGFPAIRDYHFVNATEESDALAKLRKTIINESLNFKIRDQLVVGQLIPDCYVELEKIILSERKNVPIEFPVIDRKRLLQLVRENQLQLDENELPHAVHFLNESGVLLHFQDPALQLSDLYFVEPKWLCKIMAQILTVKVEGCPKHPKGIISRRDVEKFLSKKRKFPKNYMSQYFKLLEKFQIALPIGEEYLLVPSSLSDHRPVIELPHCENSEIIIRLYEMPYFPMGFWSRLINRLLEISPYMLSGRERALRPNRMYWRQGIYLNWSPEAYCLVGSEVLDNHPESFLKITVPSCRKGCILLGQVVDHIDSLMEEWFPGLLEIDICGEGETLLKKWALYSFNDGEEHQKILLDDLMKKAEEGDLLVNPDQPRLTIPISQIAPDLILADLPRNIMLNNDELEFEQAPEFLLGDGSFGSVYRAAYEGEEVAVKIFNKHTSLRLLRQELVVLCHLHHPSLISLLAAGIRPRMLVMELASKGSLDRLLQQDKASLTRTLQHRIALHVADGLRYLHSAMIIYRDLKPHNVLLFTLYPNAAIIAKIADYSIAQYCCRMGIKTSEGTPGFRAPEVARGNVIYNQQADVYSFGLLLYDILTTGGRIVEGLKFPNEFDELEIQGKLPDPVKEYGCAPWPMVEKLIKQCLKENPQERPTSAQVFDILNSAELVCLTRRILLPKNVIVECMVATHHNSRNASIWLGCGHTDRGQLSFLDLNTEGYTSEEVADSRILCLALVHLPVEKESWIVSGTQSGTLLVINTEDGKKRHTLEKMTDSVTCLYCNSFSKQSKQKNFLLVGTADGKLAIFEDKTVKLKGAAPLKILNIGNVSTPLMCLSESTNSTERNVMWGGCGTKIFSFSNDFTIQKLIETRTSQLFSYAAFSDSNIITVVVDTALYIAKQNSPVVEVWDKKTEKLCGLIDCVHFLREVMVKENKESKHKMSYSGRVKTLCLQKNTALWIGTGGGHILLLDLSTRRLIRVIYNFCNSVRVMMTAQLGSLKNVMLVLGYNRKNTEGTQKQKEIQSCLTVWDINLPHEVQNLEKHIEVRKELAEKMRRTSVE
The test system is the same in test [7]. To be noted: at 1 µM.

Molecules are shown by their SMILES.

Sequence of Leucine-rich repeat serine/threonine-protein kinase 2 (Homo sapiens) (Q5S007 whole entry): as the sequence (Q5S007 whole entry G2019S) above, with S2019G counted along it
Sequence of RAF proto-oncogene serine/threonine-protein kinase (Homo sapiens) (P04049 whole entry): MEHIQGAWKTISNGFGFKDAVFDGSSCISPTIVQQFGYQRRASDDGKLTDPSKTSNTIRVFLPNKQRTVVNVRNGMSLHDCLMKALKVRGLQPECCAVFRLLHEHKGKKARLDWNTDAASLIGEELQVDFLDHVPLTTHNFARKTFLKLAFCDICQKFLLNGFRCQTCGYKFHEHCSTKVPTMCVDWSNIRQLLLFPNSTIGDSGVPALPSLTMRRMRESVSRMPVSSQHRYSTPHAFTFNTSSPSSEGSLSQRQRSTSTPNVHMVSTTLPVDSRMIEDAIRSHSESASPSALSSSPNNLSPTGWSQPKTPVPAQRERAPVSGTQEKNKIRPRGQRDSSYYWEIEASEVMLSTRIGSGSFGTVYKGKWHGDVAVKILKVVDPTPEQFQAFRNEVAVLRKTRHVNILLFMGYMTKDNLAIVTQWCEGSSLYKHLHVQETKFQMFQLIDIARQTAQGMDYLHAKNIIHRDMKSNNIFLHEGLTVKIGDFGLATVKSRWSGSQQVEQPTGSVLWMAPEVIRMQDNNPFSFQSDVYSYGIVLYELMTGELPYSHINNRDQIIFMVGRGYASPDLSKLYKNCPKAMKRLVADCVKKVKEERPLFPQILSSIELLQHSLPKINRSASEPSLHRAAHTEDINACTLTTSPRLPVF

On to `CCc1nn2ncccc2c1-c1ccnc(NC2CC2)n1`, for which the inhibition (usually the change of the read-out against control, counted positive when it falls) was -3.3% in test [1]; 1.42% in test [2]; 1.5% in test [3]; 0.11% in test [4]; 4.02% in test [5]; 1.77% in test [6]. In test [7], the inhibition was 4.72%.
On to `O=C(O[C@H]1CN[C@H](C#Cc2cc3ncnc(Nc4ccc(Cc5ccccc5)cc4)c3s2)C1)N1CCOCC1`, for which the inhibition in test [1] is 0.23%; in test [2] it was -0.04%; in test [3], -0.2%; in test [4] it was 1.27%; in test [5], 2.6%; in test [6] it was 2.35%. Further, in test [7], the inhibition was found to be 3.96%.
For `CN1CCC(n2cnc(-c3ccc(F)cc3)c2-c2ccnc(Nc3ccccc3)n2)CC1`, the inhibition was -0.18% in test [1]; 1.95% in test [2]; 1.28% in test [3]; 1.16% in test [4]; 3.05% in test [5]; 1.22% in test [6]. For the same compound, the inhibition in test [7] is 5.12%.
Consider `CCn1c(-c2nonc2N)nc2ccccc21`, for which the inhibition was 2.78% in test [1]; -0.13% in test [2]; 1.55% in test [3]; 6.41% in test [4]; 8.23% in test [5]; 5% in test [6]. Also, the inhibition in test [7] came to 13.7%.
For the compound `CNC(=O)c1cccc(C#Cc2cncnc2Nc2ccc(OCc3cccc(F)c3)c(Cl)c2)c1`, the inhibition in test [1] is -1.34%; in test [2] it was -3.89%; in test [3] it was 0.26%; in test [4], 0.02%; in test [5] it was 3.48%; in test [6], -1.1%. In addition, in test [7], the inhibition was 3.49%.
Turning to `Fc1ccc(-c2nn3ncccc3c2-c2ccnc(Nc3ccc4c(c3)OCCO4)n2)cc1`, the inhibition in test [1] was -0.33%; in test [2] it was 2.79%; in test [3] it was 2.18%; in test [4] it was 3.63%; in test [5] it was 7.64%; in test [6], 2.59%. Also, in test [7], the inhibition was 6.75%.
`Fc1ccc(-c2cc(-c3c[nH]nc3-c3ccccn3)ccn2)cc1`: the inhibition in test [1] was -1.83%; in test [2], 2.71%; in test [3], 1.76%; in test [4], 2.24%; in test [5], 5.28%; in test [6], 3.03%. Also, the inhibition in test [7] was found to be 4.92%.
On to `CC(C)COC(=O)c1ccc2c(c1)/C(=C/Nc1ccc(S(N)(=O)=O)cc1)C(=O)N2`, for which the inhibition in test [1] was determined as 0.2%; in test [2] it was 2.68%; in test [3], 0.81%; in test [4] it was 7.28%; in test [5], 22.7%; in test [6], 23.3%. Also, the inhibition in test [7] worked out at 64.1%.
As for `O=C(Nc1n[nH]c2cc(-c3ccc(F)cc3)ccc12)C1CC1`, the inhibition in test [1] was -2.56%; in test [2], 2.26%; in test [3], 1.45%; in test [4], 0.78%; in test [5], 5.22%; in test [6] it was 3.03%. In test [7], the inhibition came out at 6.98%.
On to `COC(=O)Nc1nc2ccc(Oc3ccc(NC(=O)Nc4cccc(Cl)c4)cc3)cc2[nH]1`, for which the inhibition in test [1] is 5.38%; in test [2] it was -0.12%; in test [3], 0.32%; in test [4], 6.71%; in test [5] it was 14.1%; in test [6], 5%. Moreover, in test [7], the inhibition stood at 6.86%.
For the compound `CCn1c(-c2nonc2N)nc2c(C#CC(C)(C)O)nc(OC[C@H](N)c3ccccc3)cc21`, the inhibition was -1.64% in test [1]; 1.14% in test [2]; 1.37% in test [3]; 7.19% in test [4]; 29.8% in test [5]; 23.8% in test [6]. Further, the inhibition in test [7] worked out at 63.2%.
Turning to `CN(C)CCOc1ccc(-c2nc(-c3ccncc3)c(-c3ccc4c(c3)CC/C4=N\O)[nH]2)cc1`, the inhibition was 69.9% in test [1]; -2.04% in test [2]; 2.08% in test [3]; 2.63% in test [4]; 6.56% in test [5]; 2.57% in test [6]. Besides, the inhibition in test [7] came out at 9.36%.
Regarding `CC(=O)NCc1cccc(C#Cc2cncnc2Nc2ccc(OCc3cccc(F)c3)c(Cl)c2)c1`, the inhibition in test [1] is -4.04%; in test [2] it was 2.92%; in test [3], 0.5%; in test [4], 0.41%; in test [5], 7.51%; in test [6] it was 2.36%. For the same compound, in test [7], the inhibition came to 7.6%.
Turning to `FC(F)(F)c1cccc(-c2nn3ncccc3c2-c2ccnc(Nc3ccc4c(c3)OCCO4)n2)c1`, the inhibition in test [1] was -8.65%; in test [2] it was 6.37%; in test [3] it was 0.32%; in test [4], 3.16%; in test [5] it was 5.46%; in test [6], 2.53%. Moreover, the inhibition in test [7] turned out to be 7.93%.
For `CCn1c(-c2nonc2N)nc2c(C#CC(C)(C)O)ncc(OC3CCNCC3)c21`, the inhibition was 1.95% in test [1]; 2.02% in test [2]; 1.93% in test [3]; 0.26% in test [4]; 6.79% in test [5]; 3.92% in test [6]. The inhibition in test [7] came out at 12%.
As to `c1ccc(COc2ccc(Nc3ncnc4ccc(-c5ccco5)cc34)cc2)cc1`, the inhibition in test [1] was 6.05%; in test [2] it was 0.92%; in test [3] it was 1.06%; in test [4], 4.27%; in test [5], 3.99%; in test [6], 3.97%. The inhibition in test [7] was found to be 1.89%.
As to `Nc1ncc(-c2cccc(S(N)(=O)=O)c2)c2scc(-c3ccc(F)c(Cl)c3)c12`, the inhibition in test [1] was -4.88%; in test [2] it was 1.66%; in test [3] it was 2.08%; in test [4], 10.2%; in test [5], 45.8%; in test [6], 11.7%. The inhibition in test [7] was 51.2%.
For `COc1cc(N2CCN(C(C)C)CC2)ccc1Nc1nc(Nc2ccc(F)cc2C(N)=O)c2cc[nH]c2n1`, the inhibition in test [1] was -2.24%; in test [2] it was 0.7%; in test [3] it was 1.94%; in test [4] it was 84.9%; in test [5] it was 94.8%; in test [6], 85.4%. Further, the inhibition in test [7] stood at 62.5%.
Consider `CS(=O)(=O)CCNCc1ccc(-c2ccc3ncnc(Nc4ccc(OCc5ccccc5)c(C(F)(F)F)c4)c3c2)o1`, for which the inhibition worked out at 0.04% in test [1]; 0.72% in test [2]; 1.09% in test [3]; 2.22% in test [4]; 4.18% in test [5]; 4.54% in test [6]. Further, the inhibition in test [7] stood at 5.03%.
As to `COc1cc(Nc2nccc(Nc3ccc4c(C)n[nH]c4c3)n2)cc(OC)c1OC`, the inhibition in test [1] was -9.69%; in test [2], -1.6%; in test [3] it was 6.36%; in test [4] it was 9.84%; in test [5], 17.6%; in test [6], 10.8%. For the same compound, the inhibition in test [7] worked out at 43.7%.
On to `CCn1cc(-c2ccnc3[nH]ccc23)c(-c2cccc(NC(=O)Nc3ccc(OCc4ccccc4)cc3)c2)n1`, for which the inhibition in test [1] was -2.76%; in test [2], -0.99%; in test [3] it was -0.44%; in test [4] it was 2.13%; in test [5], 3.32%; in test [6] it was 3.73%. Moreover, the inhibition in test [7] is 4%.
As to `CCN1CCC(CC(=O)Nc2n[nH]c3nnc(-c4cccc(F)c4F)cc23)CC1`, the inhibition in test [1] turned out to be 10.2%; in test [2], 0.45%; in test [3], 1.11%; in test [4], 2.47%; in test [5], 4.14%; in test [6], 2.58%. Besides, in test [7], the inhibition is 4.75%.
Consider `CN1CCC(n2cnc(-c3ccc(F)cc3)c2-c2ccnc(N)n2)CC1`, for which the inhibition in test [1] was -4.14%; in test [2], 3.88%; in test [3] it was 0.94%; in test [4], 0.66%; in test [5], 1.74%; in test [6], 1.6%. Further, the inhibition in test [7] is 9.24%.
Take `COc1ccc(CNC(=O)c2ccc(-c3cc(-c4nnc(C)o4)ccc3C)cc2)cc1`: the inhibition in test [1] was -4.44%; in test [2] it was 0.85%; in test [3] it was 1.98%; in test [4], 3.51%; in test [5], 10.8%; in test [6] it was 5.52%. The inhibition in test [7] was determined as 9.35%.
On to `COc1cc2ncn(-c3cc(OCc4ccccc4C(F)(F)F)c(C(=O)N(C)C)s3)c2cc1OC`, for which the inhibition in test [1] is -3.66%; in test [2], 2.2%; in test [3], -0.25%; in test [4], 2.7%; in test [5], 15.2%; in test [6] it was 1.6%. For the same compound, the inhibition in test [7] was found to be 16.7%.
On to `O=S(=O)(CCNCc1ccc(-c2ccc3ncnc(Nc4ccc(OCc5cccc(F)c5)c(Cl)c4)c3c2)o1)c1ccccc1`, for which the inhibition in test [1] came out at 1.37%; in test [2] it was 2.14%; in test [3], 2.63%; in test [4], 4.97%; in test [5] it was 4.53%; in test [6], 6.27%. Moreover, the inhibition in test [7] came to 9.28%.
On to `COc1ccc(-c2oc3ncnc(N)c3c2-c2ccc(NC(=O)Nc3cc(C(F)(F)F)ccc3F)cc2)cc1`, for which the inhibition in test [1] is 5.86%; in test [2], -1.07%; in test [3], 2.91%; in test [4], 6.22%; in test [5] it was 15%; in test [6], 5.81%. Moreover, in test [7], the inhibition turned out to be 16.8%.
With `CNC(=O)c1cc(-c2ccc(F)cc2)cc(-c2ccc(S(=O)(=O)N3CCCC3)cc2)c1N`, the inhibition is -2.71% in test [1]; 0.68% in test [2]; 1.45% in test [3]; 1.42% in test [4]; 2.9% in test [5]; 4.27% in test [6]. Also, the inhibition in test [7] was 5.64%.
Regarding `CC(C)(CO)CNC(=O)c1ccc2c(c1)/C(=N/Nc1ccc(S(N)(=O)=O)cc1)C(=O)N2`, the inhibition in test [1] was -3.84%; in test [2], -1.23%; in test [3], -0.85%; in test [4], 3.58%; in test [5], 15%; in test [6], 6.85%. Also, the inhibition in test [7] was 37.8%.
For the compound `COc1ccc(-c2nn3ncccc3c2-c2ccnc(Nc3ccc4c(c3)OCCO4)n2)cc1`, the inhibition was -7.5% in test [1]; -0.42% in test [2]; -0.94% in test [3]; 7.1% in test [4]; 11.4% in test [5]; 6.14% in test [6]. In addition, the inhibition in test [7] was 10.2%.
For `CNC(=O)c1cncc(/C=C/c2ccccc2Cl)c1`, the inhibition was -3.13% in test [1]; -1.64% in test [2]; 0.01% in test [3]; 3.2% in test [4]; 4.57% in test [5]; 1.78% in test [6]. Further, in test [7], the inhibition came out at 6.07%.
For `CCOc1ccc2c(-c3ccnc(Nc4cccc(C(F)(F)F)c4)n3)cnn2n1`, the inhibition in test [1] was -1.21%; in test [2], 0.16%; in test [3], 1.01%; in test [4], 3.4%; in test [5], 6.76%; in test [6] it was 4.61%. In addition, the inhibition in test [7] was 10.4%.
On to `Cc1cccc(Nc2ncc(-c3ccccc3)o2)c1`, for which the inhibition was -2.34% in test [1]; 1.25% in test [2]; 1.27% in test [3]; 1.6% in test [4]; 7.74% in test [5]; 5.32% in test [6]. In test [7], the inhibition came to 11.8%.
